Laboratory results reported in PubChem BioAssay AID1159580 (chemical genetic matrix, 2015).
Hit rate of the full screen: of about 5,500 compounds, about 2,000 (36%) were called active. Another 18% or so got no clear call; they are omitted. Rule as the data show it: active = normalized growth mostly below about 0.91 (no sharp cut-off); inconclusive = no clear call, values can overlap the other calls; inactive = mostly above about 0.92. The list shows a part of the results.

Assay: chemical genetic growth profiling, strain panel (AID 1159580);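 also: tested at 20 µM; growth read once vehicle control cultures reached saturation at 30 °C; 1 = growth at the plate median or of vehicle wells; lower values mean less growth of the strain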
Conditions: growth OD

Measured: normalized growth

Nc1nc(/C(=C/CC(=O)O)C(=O)N[C@@H]2C(=O)N3C(C(=O)O)=CCS[C@H]23)cs1
inactive: S. cerevisiae deletion strains, locus YJR075W, strain HOC1, hits give low values 1.01 | S. cerevisiae deletion strains, locus YKL009W, strain mrt4, hits give low values 0.986 | S. cerevisiae deletion strains, locus YKL068W, hits give low values 0.997 | S. cerevisiae deletion strains, locus YKL085W, strain MDH1 (second series), hits give low values 0.987 | S. cerevisiae deletion strains, locus YKL085W, strain MDH1, hits give low values 0.987 | S. cerevisiae deletion strains, locus YKL160W, strain elf1, hits give low values 0.993 | S. cerevisiae deletion strains, locus YKL190W, strain CNB1, hits give low values 1.01 | S. cerevisiae deletion strains, locus YKR001C, strain vps1, hits give low values 0.981 | S. cerevisiae deletion strains, locus YKR026C, strain gcn3, hits give low values 1 | S. cerevisiae deletion strains, locus YKR091W, strain srl3, hits give low values 1.01 | S. cerevisiae deletion strains, locus YLL001W, strain dnm1, hits give low values 1.01 | S. cerevisiae deletion strains, locus YLL026W, hits give low values 1.01 | S. cerevisiae deletion strains, locus YLL041C, strain sdh2, hits give low values 1.01 | S. cerevisiae deletion strains, locus YLR027C, strain aat2, hits give low values 1.01 | S. cerevisiae deletion strains, locus YLR039C, strain RIC1, hits give low values 1.03 | S. cerevisiae deletion strains, locus YLR058C, strain SHM2, hits give low values 0.996 | S. cerevisiae deletion strains, locus YLR102C, strain apc9, hits give low values 0.996 | S. cerevisiae deletion strains, locus YLR113W, strain HOG1, hits give low values 0.998 | S. cerevisiae deletion strains, locus YLR221C, strain rsa3, hits give low values 1.01 | S. cerevisiae deletion strains, locus YLR258W, strain gsy2, hits give low values 0.999 | S. cerevisiae deletion strains, locus YLR262C, strain YPT6 (second series), hits give low values 1.03 | S. cerevisiae deletion strains, locus YLR262C, strain YPT6, hits give low values 1.02 | S. cerevisiae deletion strains, locus YLR268W, strain sec22, hits give low values 0.987 | S. cerevisiae deletion strains, locus YLR320W, strain mms22, hits give low values 1.01 | S. cerevisiae deletion strains, locus YLR330W, strain CHS5, hits give low values 0.99 | S. cerevisiae deletion strains, locus YLR342W, strain FKS1 (second series), hits give low values 1 | S. cerevisiae deletion strains, locus YLR342W, strain FKS1, hits give low values 1.01 | S. cerevisiae deletion strains, locus YLR357W, strain rsc2, hits give low values 1.01 | S. cerevisiae deletion strains, locus YLR370C, strain arc18, hits give low values 1 | S. cerevisiae deletion strains, locus YLR371W, strain rom2, hits give low values 0.995 | S. cerevisiae deletion strains, locus YLR384C, strain iki3, hits give low values 0.997 | S. cerevisiae deletion strains, locus YLR418C, strain cdc73, hits give low values 1 | S. cerevisiae deletion strains, locus YML016C, strain PPZ1, hits give low values 0.984 | S. cerevisiae deletion strains, locus YML032C, strain rad52, hits give low values 0.997 | S. cerevisiae deletion strains, locus YML120C, strain ndi1, hits give low values 1 | S. cerevisiae deletion strains, locus YML124C, strain tub3, hits give low values 0.982 | S. cerevisiae deletion strains, locus YMR058W, strain fet3, hits give low values 0.998 | S. cerevisiae deletion strains, locus YMR078C, strain ctf18, hits give low values 0.991 | S. cerevisiae deletion strains, locus YMR125W, strain sto1, hits give low values 1.01 | S. cerevisiae deletion strains, locus YMR129W, hits give low values 1.01 | S. cerevisiae deletion strains, locus YMR205C, strain PFK2, hits give low values 1.01 | S. cerevisiae deletion strains, locus YMR223W, strain ubp8, hits give low values 1 | S. cerevisiae deletion strains, locus YMR231W, strain pep5, hits give low values 1.01 | S. cerevisiae deletion strains, locus YMR263W, strain SAP30, hits give low values 1.01 | S. cerevisiae deletion strains, locus YMR307W, strain GAS1, hits give low values 0.996 | S. cerevisiae deletion strains, locus YNL067W, strain RPL9B, hits give low values 1.03 | S. cerevisiae deletion strains, locus YNL071W, strain lat1, hits give low values 1 | S. cerevisiae deletion strains, locus YNL128W, strain TEP1, hits give low values 1.01 | S. cerevisiae deletion strains, locus YNL153C, strain GIM3, hits give low values 0.995 | S. cerevisiae deletion strains, locus YNL183C, strain NPR1, hits give low values 0.961 | S. cerevisiae deletion strains, locus YNL209W, strain ssb2, hits give low values 0.994 | S. cerevisiae deletion strains, locus YNL233W, strain BNI4, hits give low values 0.993 | S. cerevisiae deletion strains, locus YNL248C, strain rpa49, hits give low values 1.01 | S. cerevisiae deletion strains, locus YNL250W, strain rad50, hits give low values 0.987 | S. cerevisiae deletion strains, locus YNL271C, strain bni1, hits give low values 0.987 | S. cerevisiae deletion strains, locus YNL298W, strain CLA4, hits give low values 0.984 | S. cerevisiae deletion strains, locus YNL307C, strain MCK1, hits give low values 0.998 | S. cerevisiae deletion strains, locus YNL322C, strain KRE1 (second series), hits give low values 1.01 | S. cerevisiae deletion strains, locus YNL322C, strain KRE1, hits give low values 0.994 | S. cerevisiae deletion strains, locus YNR049C, strain mso1, hits give low values 1 | S. cerevisiae deletion strains, locus YNR052C, strain pop2, hits give low values 0.983 | S. cerevisiae deletion strains, locus YOL006C, strain TOP1, hits give low values 1.02 | S. cerevisiae deletion strains, locus YOL012C, strain htz1 2.11 | S. cerevisiae deletion strains, locus YOL147C, strain pex11, hits give low values 0.997 | S. cerevisiae deletion strains, locus YOR001W, strain rrp6, hits give low values 1.01 | S. cerevisiae deletion strains, locus YOR061W, strain CKA2, hits give low values 0.984 | S. cerevisiae deletion strains, locus YOR069W, strain VPS5, hits give low values 0.993 | S. cerevisiae deletion strains, locus YOR070C, strain gyp1, hits give low values 1 | S. cerevisiae deletion strains, locus YOR080W, strain dia2, hits give low values 1.01 | S. cerevisiae deletion strains, locus YOR083W, strain WHI5, hits give low values 1.01 | S. cerevisiae deletion strains, locus YOR106W, strain vam3, hits give low values 1.02 | S. cerevisiae deletion strains, locus YOR136W, strain idh2, hits give low values 0.983 | S. cerevisiae deletion strains, locus YOR144C, strain elg1, hits give low values 0.988 | S. cerevisiae deletion strains, locus YOR184W, strain ser1, hits give low values 0.999 | S. cerevisiae deletion strains, locus YOR231W, strain MKK1, hits give low values 0.986 | S. cerevisiae deletion strains, locus YOR265W, strain rbl2, hits give low values 1.01 | S. cerevisiae deletion strains, locus YOR270C, strain vph1, hits give low values 1.06 | S. cerevisiae deletion strains, locus YOR290C, strain snf2, hits give low values 0.995 | S. cerevisiae deletion strains, locus YOR316C, strain cot1, hits give low values 0.992 | S. cerevisiae deletion strains, locus YPL051W, strain arl3, hits give low values 1 | S. cerevisiae deletion strains, locus YPL055C, strain LGE1, hits give low values 1.01 | S. cerevisiae deletion strains, locus YPL078C, strain atp4, hits give low values 1 | S. cerevisiae deletion strains, locus YPL106C, strain sse1, hits give low values 1.01 | S. cerevisiae deletion strains, locus YPL240C, strain hsp82, hits give low values 1.01 | S. cerevisiae deletion strains, locus YPL241C, strain CIN2, hits give low values 0.993 | S. cerevisiae deletion strains, locus YPL256C, strain CLN2, hits give low values 0.961 | S. cerevisiae deletion strains, locus YPR119W, strain clb2, hits give low values 0.997 | S. cerevisiae deletion strains, locus YPR141C, strain kar3, hits give low values 0.99 | S. cerevisiae deletion strains, locus YPR163C, strain tif3, hits give low values 0.982 | S. cerevisiae deletion strains, locus YPR167C, strain met16, hits give low values 0.991 | S. cerevisiae deletion strains, strain wtn01, hits give low values 0.985 | S. cerevisiae strains, strain wild type, hits give low values 1.01
